Results on 33 molecules are retold here after PubChem BioAssay (NCATS).

SMILES strings stand for the structures. Where “and” joins values, the source holds several entries; their conditions need not be identical. Identical values can stand only once. Results filed as inconclusive are left out. Values without a mark were called inactive. Calls of active or inactive are those of the source. The call rests on the fitted dose curve; in most records, active means well fitted cell-killing curve with a large enough effect; inconclusive means small, poorly fitted or top-dose-only effect, or effect the other way; inactive means no such curve, though single readings can be large or run the other way.
Potency means the concentration at half of the fitted maximal effect.

A short description of one assay: Quantitative High-Throughput drug screen in 47 multiple myeloma cell lines against the NCATS MIPE library collection: JIM1_ECACC cell viability assay (AID 1918964). To be noted: JIM1 myeloma viability, CellTiter-Glo ATP luminescence, 48 h; series mostly up to 45.8 µM; viability (% of DMSO): at the top concentration. The method in brief:
(§1)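 Approved and investigational drugs from MIPE 4.0 were added by pin tool to 500 cells per well. After 48 hours at 37C, ATP-based CellTiter-Glo luminescence indicated remaining viability.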
Regarding `O=c1[nH]c(-c2ccc(C(F)(F)F)cc2)nc2c1CSCC2`, the “viability (% of DMSO)” value was 124%.

Consider `N=c1nc(N2CCCCC2)cc(N)n1O`, for which the “viability (% of DMSO)” value is 99.9%.

In the case of `O=C(NOC[C@H](O)CO)c1ccc(F)c(F)c1Nc1ccc(I)cc1F`, the Potency is 1.66 µM (active).

In the case of `Cc1cc(-c2ccc(CC(=O)Nc3ccc(-c4cccnc4)cc3)cc2)ccn1`, the Potency is 20.9 µM (active).

Regarding `COc1ccc(-c2oc3cc(OC)ccc3c2C(=O)c2ccc(C#N)cc2)cc1`, the Potency was 6.62 µM (active).

As to `Oc1ccc(C2CNCCc3c2cc(O)c(O)c3Cl)cc1` (stereo not drawn), the “viability (% of DMSO)” value was 116%.

On to `CCc1cncnc1N1CCN(Cc2nc3ccc(C(F)(F)F)cc3[nH]2)CC1`, for which the “viability (% of DMSO)” value was 76.8%.

Take `CN(C)c1ccc(Nc2nc(N)n(C(=O)c3c(F)cccc3F)n2)cc1`: the Potency is 18.7 µM (active).

Regarding `COCC(=O)NCC=Cc1ccc2ncnc(Nc3ccc(Oc4ccc(C)nc4)c(C)c3)c2c1`, the Potency was 16.6 µM (active).

For `O=C1CCc2cc(OCCCCc3nnnn3C3CCCCC3)ccc2N1`, the “viability (% of DMSO)” value is 95.8%.

In the case of `CN(C)c1ccc(C2Nc3ccc4ccccc4c3C3=C2C(=O)CC(C)(C)C3)cc1Br` (stereo not drawn), the Potency was 0.0019 µM (active).

For `CN1CCN(CCCN2c3ccccc3Sc3ccc(C(F)(F)F)cc32)CC1`, the “viability (% of DMSO)” value is 92.5%.

With `O=NN(CCCl)C(=O)NCCCl`, the “viability (% of DMSO)” value is 133%.

Consider `OCCC#Cc1nc(-c2ccc(F)cc2)c(-c2ccncc2)n1CCCc1ccccc1`, for which the Potency is 13.2 µM (active).

Consider `Cc1oncc1C(=O)Nc1ccc(C(F)(F)F)cc1`, for which the “viability (% of DMSO)” value is 109%.

Consider `CCc1ccc(CCOc2ccc(CC3SC(=O)NC3=O)cc2)nc1` (stereo not drawn), for which the “viability (% of DMSO)” value is 129%.

A short description of a further assay: Quantitative High-Throughput drug screen in 47 multiple myeloma cell lines against the NCATS MIPE library collection: INA6_PLB cell viability assay (AID 1918965; further: nearly all actives have a fitted effect of over 55% in size). To be noted: INA6 myeloma viability, CellTiter-Glo ATP luminescence, 48 h; series mostly up to 45.8 µM; viability (% of control): at the top concentration. The method in brief: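 Luminescent ATP measurement with CellTiter-Glo gives viability, scaled between DMSO-only wells (100%) and media-only wells (0%). Cells, 500 per well, faced library compounds for 48 hours at 37C.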
For the molecule `Cn1cnc([N+](=O)[O-])c1Sc1ncnc2nc[nH]c12`, the Potency is 5.26 µM (active).

On to `N=c1nc(N2CCCCC2)cc(N)n1O`, for which the Potency was 23.5 µM (active).

Regarding `O=C(NOC[C@H](O)CO)c1ccc(F)c(F)c1Nc1ccc(I)cc1F`, the Potency is 0.0332 µM (active).

Regarding `CCCS(=O)(=O)Nc1ccc(F)c(C(=O)c2c[nH]c3ncc(Cl)cc23)c1F`, the Potency is 2.96 µM (active).

With `Cc1cc(-c2ccc(CC(=O)Nc3ccc(-c4cccnc4)cc3)cc2)ccn1`, the Potency was 13.2 µM (active).

For the molecule `CCC(=O)N[C@H]1CC[C@H](C(=O)N(C)c2ccc(-c3nc4ccccc4o3)cc2)C1`, the Potency is 14.8 µM (active).

Regarding `CCN(CC)CCCC(C)Nc1nc(C)cc(Nc2ccc3nc(C)cc(N)c3c2)n1` (stereo not drawn), the Potency is 10.5 µM (active).

As to `COc1ccc(-c2oc3cc(OC)ccc3c2C(=O)c2ccc(C#N)cc2)cc1`, the “viability (% of control)” value is 125%.

Regarding `CCc1cc(Nc2nccc(-c3c(-c4ccc(OC)c(C(=O)Nc5c(F)cccc5F)c4)nc4ccccn34)n2)c(OC)cc1N1CCC(N2CCN(S(C)(=O)=O)CC2)CC1`, the Potency is 2.96 µM (active).

For the molecule `Nc1cccc(S(=O)(=O)N2CCCN(S(=O)(=O)c3ccc4c(c3)OCCO4)CC2)c1`, the “viability (% of control)” value is 120%.

`C[C@@H]1CN(Cc2ccc(F)cc2)[C@@H](C)CN1C(=O)c1cc2c(C(=O)C(=O)N(C)C)cn(C)c2cc1Cl`: the Potency was 20.9 µM (active).

For the molecule `CCc1cncnc1N1CCN(Cc2nc3ccc(C(F)(F)F)cc3[nH]2)CC1`, the Potency is 10.5 µM (active).

`CN(C)c1ccc(Nc2nc(N)n(C(=O)c3c(F)cccc3F)n2)cc1`: the Potency was 1.87 µM (active).

As for `CS(=O)(=O)Oc1ccc2c(NC(N)=O)c(C(=O)c3ccc(Cl)cc3Cl)oc2c1`, the Potency was 5.26 µM (active).

With `COCC(=O)NCC=Cc1ccc2ncnc(Nc3ccc(Oc4ccc(C)nc4)c(C)c3)c2c1`, the Potency is 10.5 µM (active).

As to `CC(C=CC1=C(C)CCCC1(C)C)=CC=CC(C)=CC(=O)O`, the Potency is 14.8 µM (active) and 5.9 µM (active).

With `Fc1ccc(Cl)cc1-c1nc(Nc2ccncc2)c2nccnc2n1`, the Potency is 16.6 µM (active).

For the molecule `O=C(Nc1ccc(F)c(C(F)(F)F)c1)Nc1nnc(-c2ccncc2)s1`, the Potency was 2.35 µM (active).

Take `CN1CCN(CCCN2c3ccccc3Sc3ccc(C(F)(F)F)cc32)CC1`: the Potency is 9.35 µM (active).

In the case of `O=NN(CCCl)C(=O)NCCCl`, the “viability (% of control)” value was 143%.

As for `OCCC#Cc1nc(-c2ccc(F)cc2)c(-c2ccncc2)n1CCCc1ccccc1`, the Potency was 26.4 µM (active).

Consider `COc1c(Cl)cc2c([nH]c3cnccc32)c1NC(=O)c1cccnc1C`, for which the Potency was 2.96 µM (active).

For the molecule `C#Cc1cccc(Nc2ncnc3cc(OCCOC)c(OCCOC)cc23)c1`, the Potency is 18.7 µM (active).

Turning to `CCc1ccc(CCOc2ccc(CC3SC(=O)NC3=O)cc2)nc1` (stereo not drawn), the “viability (% of control)” value was 161%.

Another assay is described as follows: Quantitative High-Throughput drug screen in 47 multiple myeloma cell lines against the NCATS MIPE library collection: JJN3_DSMZ cell viability assay (AID 1918966; further: nearly all actives have a fitted effect of over 50% in size). To be noted: JJN3 myeloma cells viability, CellTiter-Glo ATP, 48 h; series mostly up to 45.8 µM; viability, % of DMSO: at the top concentration. A digest of the protocol: as §1
As for `O=C(O)COCCN1CCN(C(c2ccccc2)c2ccc(Cl)cc2)CC1` (stereo not drawn), the “viability, % of DMSO” value is 117%.

Consider `CCCc1nn(C)c2c(=O)[nH]c(-c3cc(S(=O)(=O)N4CCN(C)CC4)ccc3OCC)nc12`, for which the Potency is 18.7 µM (active).

For `NC(=O)c1ccc(-c2nc(-c3ccc4c(c3)OCO4)c(-c3ccccn3)[nH]2)cc1`, the Potency was 0.0042 µM (active).

Regarding `COc1ccc(-c2oc3cc(OC)ccc3c2C(=O)c2ccc(C#N)cc2)cc1`, the “viability, % of DMSO” value is 115%.

`Oc1ccc(C2CNCCc3c2cc(O)c(O)c3Cl)cc1` (stereo not drawn): the “viability, % of DMSO” value was 89.2%.

Regarding `CN(C)c1ccc(Nc2nc(N)n(C(=O)c3c(F)cccc3F)n2)cc1`, the Potency is 20.9 µM (active).

Regarding `COCC(=O)NCC=Cc1ccc2ncnc(Nc3ccc(Oc4ccc(C)nc4)c(C)c3)c2c1`, the Potency is 23.5 µM (active).

Take `CC(C=CC1=C(C)CCCC1(C)C)=CC=CC(C)=CC(=O)O`: the Potency was 5.9 µM (active) and 1.66 µM (active).

Take `CN(C)c1ccc(C2Nc3ccc4ccccc4c3C3=C2C(=O)CC(C)(C)C3)cc1Br` (stereo not drawn): the Potency was 11.8 µM (active).

For `O=NN(CCCl)C(=O)NCCCl`, the Potency is 0.148 µM (active).

Regarding `COc1c(Cl)cc2c([nH]c3cnccc32)c1NC(=O)c1cccnc1C`, the Potency was 18.7 µM (active).

As for `CC(C)(Sc1ccc(CCN(CCCCC2CCCCC2)C(=O)NC2CCCCC2)cc1)C(=O)O`, the Potency was 18.7 µM (active).

On to `Cc1oncc1C(=O)Nc1ccc(C(F)(F)F)cc1`, for which the “viability, % of DMSO” value is 123%.
